Rows were chosen to be rich in hits. Some 19% of all compounds tested hit in one or more screens of this group.
HT1080 IDH1KD tx: toxicity to HT-1080 IDH1 knockdown cells (counter line) | Potency, µM (series often up to 46.1 µM), without a hit: at the top dose activity, negative = toxicity, most hits filed as cytotoxic | AID 686971 | 360,000 tested, 2% active | HT-1080 IDH1 knockdown viability, ATP luminescence, 48 h;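 further: 0% = DMSO wells and -100% = cell-free medium wells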
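% activity derives from luminescence (CellTiter-Glo), normalised to DMSO and no-cell wells. HT-1080-IDH1KD cells, 750/well, had 48 h compound exposure at 37 °C.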
DT40 TDP1 no CPT: qHTS for Inhibitors of human tyrosyl-DNA phosphodiesterase 1 (TDP1): qHTS in cells in absence of CPT | DT40 Tdp1-/- hTDP1 cells, no CPT, ATP luminescence, 48 h | Potency, µM (series often up to 46.2 µM), inactives show top-dose activity change, negative = growth inhibition, hits mostly inhibitors | 420,000 tested, 15% active | AID 686978, 2013; further: nearly all actives have a fitted effect of over 55% in size
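Camptothecin absent (DMSO only). Human TDP1-complemented DT40 knockout cells, 400 cells/well, 37 °C for minimum 48 hr; ATP measured via CellTiter-Glo, 30 min dark incubation, luminescence.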
KB-3-1 cytotox: kills parental KB-3-1 adenocarcinoma cells. Potency, µM (titrated, usually from 46.1 µM), usual class: cytotoxic. KB-3-1 viability, CellTiter-Glo ATP luminescence, 72 h. 400,000 tested, 1.4% active; further: nearly all actives have a fitted effect of over 60% in size
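Cells are dispensed, compounds pinned in, plates held at 37 °C for 72 h, then CellTiter-Glo is added and luminescence read after 10 minutes. Cell line: parental KB-3-1 in phenol-red-free DMEM, 10% FBS.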
DT40 TDP1 CPT: DT40-hTDP1 cell growth loss with CPT; chicken DT40 Tdp1-/-;hTDP1 cells + 20 nM CPT, ATP luminescence, 48 h; Potency, µM (titrated, usually from 46.2 µM), inactives show top-dose activity change, negative = growth inhibition, usual class: inhibitors; 420,000 tested, 12% active; AID 686979; further: nearly all actives have a fitted effect of over 55% in size
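Cell growth measured by CellTiter-Glo luminescence after a minimum 48 h, 37 C compound exposure with 20 nM CPT in Tdp1-knockout DT40 cells stably expressing hTDP1, seeded 400/well; qHTS titration format.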
KB-V1 MDR tox: kills drug-selected multidrug resistant KB-V1 cells. KB-V1 MDR cells viability, CellTiter-Glo, 72 h. Potency, µM (doses to about 46.1 µM), usual class: cytotoxic. 400,000 tested, 3.4% active. AID 1347076; further: nearly all actives have a fitted effect of over 60% in size
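Potencies derive from concentration-effect curves fitted to normalized luminescence (CellTiter-Glo) of KB-V1 cells treated for 72 h at 37 degrees C in phenol-red-free DMEM containing 10% FBS.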
HT1080NT lethal: kills 2HG-producing HT-1080-NT fibrosarcoma cells; 360,000 tested, 1.6% active; Potency, µM (top dose mostly 46.1 µM), inactives show top-dose activity, negative = less viability, most hits filed as cytotoxic; HT-1080-NT fibrosarcoma viability, CellTiter-Glo ATP luminescence, 48 h; AID 686970;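 further: NT is the 2HG producing partner of a matched IDH1 knockdown line; 0% = DMSO-treated cells and -100% = media-only wells without cells; nearly all actives have a fitted effect of over 55% in size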
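Read-out is CellTiter-Glo luminescence after 10 minutes at room temperature, following 48 hours' compound treatment of HT-1080-NT cells (750 cells/well, RPMI, 5% FBS, 37 degrees C).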
Active calls of the source: *; i = inactive; u = inconclusive; x = not tested or not shown; [ ] = remark or other dose. The call rests on the fitted dose curve; in most records, active means well fitted curve in the direction sought with a large enough effect; inconclusive means small, poorly fitted or top-dose-only effect, or another doubt; inactive means no such curve, though single readings can be large; an effect the other way counts as inactive or inconclusive. Unless noted, on the % scale 0 is the no-effect control and ±100 the full control effect; potency means the concentration at half of the fitted maximal effect.

SMILES | HT1080 IDH1KD tx | DT40 TDP1 no CPT | KB-3-1 cytotox | DT40 TDP1 CPT | KB-V1 MDR tox | HT1080NT lethal
Cc1cc2ccccn2c1C(=O)c1ccc(Cl)cc1 | -20.8% | -24.2% | i | -28.1% | i | -26.2%
CC(C)C(NC(=O)Cc1ccccc1)C(=O)N1CCN(c2cccc(Cl)c2)CC1 (configuration not stated) | -22.9% | 3.26µM* | i | 4.61µM* | i | -22.7%
COc1cc(NC(=O)C2=CC(c3ccc(F)cc3)=NS(=O)(=O)N2C)cc(OC)c1OC | x | 23.1µM* | i | u | i | x
Cc1ccc2nc(CN3CCN(S(=O)(=O)c4ccccc4)CC3)oc2c1 | x | -24.1% | i | -25.7% | i | x
O=c1ccc(S(=O)(=O)N2CCCC2)cn1Cc1ccc(Cl)cc1Cl | -3.2% | 11.6µM* | u | 20.6µM* | i | -8.0%
CCc1nc(N2CCN(C(=O)c3ccccc3)CC2)c2c3c(sc2n1)CCCC3 | u | 23.1µM* | u | u | u | u
COc1ccc(-c2ccc(CN3C(C(C)C)C(=O)N(Cc4cn(Cc5ccco5)nn4)CCS3(=O)=O)cc2)cc1OC (configuration not stated) | -2.7% | u | i | u | i | -2.5%
Cc1ccc(OCC(=O)Nc2ccc3nc(SCc4ccccc4)sc3c2)cc1 | x | u | i | -23.0% | i | x
O=C(c1ccco1)N1CCN(C(=O)c2ccc(COc3ccc4c(c3)CCC4)o2)CC1 | -15.4% | u | i | u | 16.4µM* | -2.0%
CC1CCN(C(=O)CSC2=NS(=O)(=O)c3cc(F)ccc3N2)CC1 | 7.2% | -10.5% | i | -0.9% | i | 25.0%
COc1ccc(NC(=O)Nc2c[nH]c(=O)[nH]c2=O)c(OC)c1 | x | 0.9% | i | -17.4% | i | x
O=S(=O)(c1ccccc1)N1CCC2(CCCN(c3ccncc3)C2)CC1 | x | 1.16µM* | x | 2.06µM* | x | x
CCCn1c(C(C)Nc2nc(-c3ccc(Cl)c([N+](=O)[O-])c3)cs2)nc2ccccc21 (configuration not stated) | -25.4% | u | u | 23.1µM* | u | u
O=C1CCc2cc(S(=O)(=O)Nc3cccc(B(O)O)c3)ccc2N1 | x | x | i | x | i | x
CCCCC(=O)O[C@H]1CC[C@H]2[C@@H]3CCc4cc(O)ccc4[C@H]3CC[C@]12C | u | u | u | u | u | 20.6µM*
COc1ccc2c(c1)C(C)=CC(C)(C)N2S(=O)(=O)c1ccc(C)cc1 | 0.92µM* | 5.17µM* | 2.06µM* | 5.8µM* | 2.59µM* | 0.92µM*
COc1cc(N=c2c([N+](=O)[O-])nn(-c3ccc4c(c3)OCCO4)n2O)cc(OC)c1 | u | 1.64µM* | u | 1.46µM* | 6.51µM* | -18.5%
O=S(=O)(c1ccc(Oc2ccc(Cl)cc2)c(S(=O)(=O)N2CCCCC2)c1)N1CCCCC1 | 8.1% | 14.6µM* | i | u | 3.26µM* | 11.9%
CC1CCCC(NC(=O)c2ccc(F)c(S(=O)(=O)N3CCOCC3)c2)C1C (configuration not stated) | 6.3% | u | i | u | u | -0.7%
CN(C)c1cc[n+](/C(C(=S)Nc2ccc(SC(F)F)cc2)=C(/[O-])c2ccccc2)cc1 | -6.3% | 10.3µM* | u | 13µM* | i | -3.5%
COc1ccccc1-n1nnnc1SCC(=O)NCC1(N2CCOCC2)CCCCC1 | 5.2% | -20.2% | i | u | i | 1.2%[9.24 µM]
COc1ccccc1CNC(=O)CC1N=C2c3ccccc3N=C(SCC(=O)Nc3ccc(F)cc3)N2C1=O (configuration not stated) | x | u | i | 25.9µM* | i | x
CCOc1ccc(CCNC(=O)c2cc3sccc3n2C)cc1OCC | -1.6% | 10.3µM* | i | 16.4µM* | 8.2µM* | 0.5%
COC(=O)[C@@]12C[C@@H](CC(=O)N3CCSCC3)C(=O)N(Cc3ccccc3)C1=CCC(C)(C)C2 | -0.5% | u | i | -15.5% | u | 5.3%
O=C1CCCc2ccccc2N1Cc1cccc(F)c1 | -12.8% | 11.6µM* | i | 14.6µM* | i | -1.1%
SMILES | HT1080 IDH1KD tx | DT40 TDP1 no CPT | KB-3-1 cytotox | DT40 TDP1 CPT | KB-V1 MDR tox | HT1080NT lethal
O=C(NCc1ccccc1)C1Cc2c(-c3cccc(F)c3)ccnc2O1 (configuration not stated) | 1.16µM* | 0.92µM* | 4.61µM* | 0.92µM* | 1.46µM* | u
CCCOc1ccc(S(=O)(=O)N2CCOCC2)cc1[N+](=O)[O-] | -3.7% | -2.9% | i | 7.1% | i | 2.3%
O=C(CCS(=O)(=O)c1ccc(Cl)cc1)N1CCCc2ccccc21 | 0.5% | -14.7% | i | -26.8% | u | -5.5%
OCCN1CCN(CC(O)COc2ccc(-c3ccccc3)cc2)CC1 (configuration not stated) | -22.9% | u | i | u | i | -28.0%
CC(C)OC(=O)c1cc2c(ccn2C)n1CC(=O)N(Cc1ccccc1)c1ccccc1 | -28.3% | 16.4µM* | u | u | 14.6µM* | -6.9%
Cc1ccc(C)c(Cn2c3ccccc3c3cnn(CC(=O)NC4CCC(C)CC4)c(=O)c32)c1 (configuration not stated) | x | 13µM* | i | 10.3µM* | i | x
C=CCN(c1ccccc1)S(=O)(=O)c1cccc(C(=O)NCC(c2cccs2)N2CCOCC2)c1 (configuration not stated) | -6.7% | 7.31µM* | i | 13µM* | i | 2.3%
CCOCCc1nnc(NC(=O)C(=O)c2cc(C)n(-c3cccc(Cl)c3)c2C)s1 | x | u | i | -20.2% | i | x
CCCC(=O)N/C(N)=N/c1nc(C)c2ccccc2n1 | -27.1% | 16.4µM* | u | u | u | -15.8%
COc1ccc(CNC(=O)CN(Cc2ccccc2)S(=O)(=O)c2ccc(Cl)cc2)cc1 | -26.4% | 18.4µM* | i | u | u | -1.3%[9.24 µM]

Assay outcomes: PubChem, National Center for Advancing Translational Sciences (NCATS)
